AMA1 RON2 block: inhibitors of Plasmodium falciparum AMA1-RON2 interaction; AlphaScreen AMA1-biotinylated RON2 peptide binding; Potency, µM (highest dose often 58.2 µM), actives largely listed as inhibitors; 360,000 tested, 0.2% active; AID 720542; also: nearly all actives have a fitted effect of over 45% in size
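AMA1 (3D7) with his tag at 25 nM final met compounds first, then biotinylated RON2 peptide at 25 nM; detection used donor plus acceptor beads, 10 µg/mL apiece, read by AlphaScreen after 30 min at room temperature.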
Pf growth 48h: P. falciparum growth inhibition at 48 hours (one generation); Potency, µM (doses to about 28.7 µM), hits mostly inhibitors; P. falciparum luciferase growth in erythrocytes, 48 h; AID 504832; 310,000 tested, 5.9% active
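Compounds are pin-transferred into medium, infected erythrocytes (2% hematocrit, 0.1% parasitemia final) are added, and plates sit one parasite generation at 37 C in 5% CO2. Detection reagent is then added and luminescence measured.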
HCV inhibitor: inhibitors of hepatitis C virus infection | AID 651820 | Huh7.5.1 HCVcc-Cre infection, luciferase reporter, 44 h | 340,000 tested, 3.4% active | Potency, µM (top dose mostly 41.8 µM), hits mostly inhibitors
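Compounds are dispensed onto cells plated 4 h earlier at 1,000 per well, with HCVcc-Cre virus (about 0.5 moi) added next. Following 44 h of culture, luminescent signal is measured for 15 sec after 15 min with substrate at room temperature.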
Pf growth 96h: P. falciparum growth inhibition at 96 hours; AID 504834; Potency, µM (titrated, usually from 28.7 µM), hits mostly inhibitors; P. falciparum luciferase reporter growth, 96 h; 320,000 tested, 6.9% active
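Delayed-death screen, second-generation endpoint: infected erythrocytes, 2% hematocrit, 0.05% parasitemia final; 96 hours at 37 C, 5% CO2; luciferase detection reagent; luminescence decrease equals reduced growth.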
Numbers stand for hits; [ ] = remark or other dose. Most compounds without a hit are left out; they make up all but 11% or so of the library. Calls follow the shape of the dose curve; as a rule, active = well fitted curve in the direction sought with a large enough effect; inconclusive = small, poorly fitted or top-dose-only effect, or another doubt; inactive = no such curve, though single readings can be large; an effect the other way counts as inactive or inconclusive.

Screening CCN(CC(=O)Nc1ccccc1OC)C(=O)c1ccc(NS(=O)(=O)c2ccc(C(C)=O)cc2)cc1 returned AMA1 RON2 block inactive, Pf growth 48h inactive, HCV inhibitor inactive and Pf growth 96h inactive.
CCOc1ccc(CNC(=O)CCCc2cn(C)c3ccccc23)cc1 was read as AMA1 RON2 block inactive, Pf growth 48h 3.7µM, HCV inhibitor inactive and Pf growth 96h inactive.
`CCN1C(=NCc2cccc(Cl)c2)N[C@@H](c2cccc(F)c2)C(C(=O)OC)=C1C` gave AMA1 RON2 block inactive, Pf growth 48h inconclusive, HCV inhibitor inactive and Pf growth 96h inconclusive.
Screening CCC(C)(C)n1nnnc1C(c1cc2cc(C)cc(C)c2[nH]c1=O)N1CCN(Cc2ccc3c(c2)OCO3)CC1 (centres undefined) returned AMA1 RON2 block inactive, HCV inhibitor inactive and Pf growth 96h 0.52µM.
`Cc1ccc(C)c(NC(=O)Cc2nc(CCl)cs2)c1` gave AMA1 RON2 block inactive, Pf growth 48h 14.7µM, HCV inhibitor inactive and Pf growth 96h inconclusive.
COc1ccc(C(=O)N/C(=C\c2cn(S(=O)(=O)N(C)C)c3ccccc23)C(=O)N2CCCC2)cc1 was read as AMA1 RON2 block inactive.
For CCN(CC)C(=O)CCCc1c[nH]c2ccccc12 the results were AMA1 RON2 block inactive, Pf growth 48h inactive, HCV inhibitor inactive and Pf growth 96h inactive.
`CCOC=C1SC(=S)N(c2ccccc2OC)C1=O` gave AMA1 RON2 block inactive.
For CCOc1ccc(S(=O)(=O)N2CCN(C(=O)c3cc(C4CC4)nn3-c3ccccc3)CC2)cc1 the results were AMA1 RON2 block inactive, Pf growth 48h 4.7µM, HCV inhibitor inconclusive and Pf growth 96h inconclusive.
Screening NC(=O)N/N=C/c1c(Sc2nnnn2-c2ccccc2)nc2ccccn2c1=O returned AMA1 RON2 block inactive, Pf growth 48h 4.65µM, HCV inhibitor inconclusive and Pf growth 96h inconclusive.
Screening CCCCCN(C(=O)CCC(=O)OCCOc1ccc(OCC)cc1)c1c(N)n(CCCC)c(=O)[nH]c1=O returned AMA1 RON2 block inactive, Pf growth 48h inconclusive, HCV inhibitor inconclusive and Pf growth 96h inconclusive.
For CCOc1cc(/C=C2\SC(=N)N(c3nonc3N)C2=O)ccc1OCC(N)=O the results were AMA1 RON2 block inactive, Pf growth 48h inactive, HCV inhibitor inconclusive and Pf growth 96h inactive.
For CCCc1c(C(=O)N/N=C(/C)c2ccncc2)nnn1-c1nonc1N the results were AMA1 RON2 block inactive, Pf growth 48h inactive, HCV inhibitor inactive and Pf growth 96h inactive.
For Cc1ccccc1NC(=O)C1CCN(S(=O)(=O)c2ccc3c(c2)NC(=O)C(C)S3)CC1 (centres undefined) the results were AMA1 RON2 block inactive, Pf growth 48h inconclusive, HCV inhibitor inactive and Pf growth 96h inconclusive.
For NC(=S)N/N=C/c1ccc(-c2cc(Cl)ccc2Cl)o1 the results were AMA1 RON2 block inactive, HCV inhibitor inconclusive and Pf growth 96h 4.7µM.
CC(C)C[C@@]12C(=O)N(c3cccc(F)c3)C(=O)N1[C@H](c1ccc(Cl)cc1)[C@@H]1C(=O)N(C3CCCCC3)C(=O)[C@@H]12 was read as AMA1 RON2 block inactive, Pf growth 48h 2.94µM, HCV inhibitor inactive and Pf growth 96h 4.65µM.
For CC1=CC(C)(C)N2C(=O)C3(C(C#N)=C(N)OC4=C3C(=O)CC(C)(C)C4)c3cc(C)cc1c32 (centres undefined) the results were AMA1 RON2 block inactive, HCV inhibitor inactive and Pf growth 96h 13µM.
Screening C=C1C(=O)OC2C1CCC(C)C1C=CC(=O)C12C (centres undefined) returned AMA1 RON2 block inactive and HCV inhibitor inconclusive.
CCOc1ccc(Nc2nc(N)c([N+](=O)[O-])c(NCc3ccccc3)n2)cc1 was read as AMA1 RON2 block inactive, Pf growth 48h 5.22µM, HCV inhibitor inactive and Pf growth 96h inconclusive.
For Cc1cc(NC(=O)CCC(=O)N(Cc2cccs2)C(C)(C)C(=O)NC2CCCCC2)no1 the results were AMA1 RON2 block inactive, Pf growth 48h inactive, HCV inhibitor inactive and Pf growth 96h inconclusive.
COc1ccc(CNC(=O)c2ccc(N3CCC4(CC3)CC(c3ccc(Cl)cc3)=NO4)c([N+](=O)[O-])c2)cc1 was read as AMA1 RON2 block inactive and HCV inhibitor 0.89µM.
Screening COC(=O)c1cc(Br)c(=O)n(Cc2ccc3c(c2)OCO3)c1 returned AMA1 RON2 block inactive, Pf growth 48h inconclusive, HCV inhibitor inactive and Pf growth 96h 9.28µM.
For O=C(/C=C/c1ccccc1Cl)NCCc1ccc(F)cc1 the results were AMA1 RON2 block inactive, Pf growth 48h 4.7µM, HCV inhibitor inactive and Pf growth 96h inconclusive.
Screening CC(C)CNC(=O)Cn1c(=O)c2c(ncn2CC(C)C)n(Cc2ccccc2)c1=O returned AMA1 RON2 block inactive, Pf growth 48h inconclusive, HCV inhibitor 11µM and Pf growth 96h inconclusive.
For Cc1ccc(S(=O)(=O)C2(C(=O)N3CCN(C4CCCCC4)CC3)CC2)cc1 the results were AMA1 RON2 block inactive, Pf growth 48h inactive, HCV inhibitor inactive and Pf growth 96h inactive.
For Cc1ccc(S(=O)(=O)N2CCCCC2)cc1NC(=O)COC(=O)c1cccc(O)c1 the results were AMA1 RON2 block inactive.
Screening CCCCC(=O)NC(=S)Nc1cccc(C(=O)O)c1 returned AMA1 RON2 block inactive, Pf growth 48h inactive, HCV inhibitor inactive and Pf growth 96h inconclusive.
O=C1NC[C@@H](CCCCN2C[C@H](Cc3ccc(O)cc3)N(CCc3ccccc3)C(=O)C2=O)N(CC2CCCCC2)C1=O was read as AMA1 RON2 block inactive.
Screening CC1(CNC(=O)C(=O)NCC2(C)CO2)CO1 (centres undefined) returned AMA1 RON2 block inactive and HCV inhibitor inactive.
For C[n+]1ccccc1/C=C/c1ccccc1Cl the results were AMA1 RON2 block inactive, Pf growth 48h 1.47µM, HCV inhibitor inconclusive and Pf growth 96h inconclusive.
COc1cccc(-n2c(SCC(=O)Nc3cc(C)on3)nc3c([nH]c4ccccc43)c2=O)c1 was read as AMA1 RON2 block inactive, Pf growth 48h inconclusive, HCV inhibitor inconclusive and Pf growth 96h inconclusive.
Clc1ccc(-c2csc3ncnc(Cl)c23)cc1 was read as AMA1 RON2 block inactive, Pf growth 48h inconclusive, HCV inhibitor inactive and Pf growth 96h inconclusive.
For Cc1cc(NC(=O)CCN2C(=O)/C(=C/c3ccccc3Cl)SC2=S)no1 the results were AMA1 RON2 block inactive, Pf growth 48h inactive, HCV inhibitor inactive and Pf growth 96h inactive.
For CC(=O)Nc1ccc(/C(C)=N/Nc2nc(N3CCOCC3)nc(N3CCOCC3)n2)cc1 the results were AMA1 RON2 block inactive, Pf growth 48h inactive, HCV inhibitor inactive and Pf growth 96h inactive.
`O=C(Nc1ccc(Cl)c(Cl)c1)Nc1nnc(CSc2ccccc2)s1` gave AMA1 RON2 block inactive, Pf growth 48h 4.7µM, HCV inhibitor inconclusive and Pf growth 96h inactive.

High-throughput results from PubChem.
